Source: PubChem (National Center for Advancing Translational Sciences (NCATS))
Only some compounds are listed: those with a hit (about 9.3% of all), similar ones and a draw of the others.
FLuc counter = counter-screen for miR-21 project: firefly luciferase inhibitors or activators; purified FLuc, Km substrates, luminescence inhibition; Potency, µM (doses to about 57.5 µM), actives largely listed as inhibitors; actives 6.9% (n = 360,000); AID 588342; also: nearly all actives have a fitted effect of over 55% in size
Target sequence (P08659 whole entry, looked up): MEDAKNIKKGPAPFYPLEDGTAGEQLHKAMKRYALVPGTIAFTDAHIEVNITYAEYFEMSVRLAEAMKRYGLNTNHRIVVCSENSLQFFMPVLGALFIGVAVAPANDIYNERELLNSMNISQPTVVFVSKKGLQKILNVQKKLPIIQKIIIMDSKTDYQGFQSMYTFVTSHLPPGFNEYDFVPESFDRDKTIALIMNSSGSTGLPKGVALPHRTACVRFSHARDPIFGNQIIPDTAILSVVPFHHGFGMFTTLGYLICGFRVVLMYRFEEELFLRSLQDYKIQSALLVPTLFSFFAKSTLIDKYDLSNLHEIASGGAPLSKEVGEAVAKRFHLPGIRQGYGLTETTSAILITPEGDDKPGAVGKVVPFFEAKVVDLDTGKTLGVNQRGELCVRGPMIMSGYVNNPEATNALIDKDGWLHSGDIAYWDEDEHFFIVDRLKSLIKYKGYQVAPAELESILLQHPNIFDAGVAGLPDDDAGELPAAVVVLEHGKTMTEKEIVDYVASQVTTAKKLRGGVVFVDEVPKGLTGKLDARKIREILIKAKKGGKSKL
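Biochemical qHTS of compounds, final roughly 60 µM downward over six points, against 10 nM purified firefly luciferase using Km concentrations of substrates (10 uM D-luciferin, 10 uM ATP) in Tris acetate pH 7.5 buffer; luminescence output.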
SMN2 splice up = SMN2 splice variant enhancement; HEK293 SMN2-luciferase splicing reporter, luminescence, 30-36 h; Potency, µM (top dose mostly 46.1 µM), hits mostly activators; actives 2.8% (n = 210,000); also: nearly all actives have a fitted effect of over 55% in size
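HEK293 cells carry an SMN2 minigene-luciferase reporter in which exon 7 inclusion puts luciferase in frame. Cells were seeded at 2000 cells/well, attached for 10-12 hours, then exposed to compounds for 30-36 hours at 37C before ONE-Glo luminescence.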
ELG1 DNA repair = blocks ELG1-dependent DNA repair in HEK293T cells. HEK293T ELG1-luciferase reporter, luminescence, 16 h; DNA damage induced by 5-fluorouridine. Potency, µM (titrated, usually from 46.1 µM), usual class: inhibitors. actives 2.3% (n = 330,000). AID 504467; also: nearly all actives have a fitted effect of over 55% in size
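In this reporter screen, reduction of luminescence relative to DMSO vehicle indicated activity. Compounds and 5-fluorouridine were added together to 2,000 cells per well, incubated for 16 hr at 37 °C, then developed with ONE-Glo.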
Rab9 prom act = Rab9 promoter activation; Huh7 Rab9 promoter-luciferase reporter, luminescence, 24 h; Potency, µM (titrated, usually from 9.22 µM), hits mostly activators; actives 2.8% (n = 320,000); AID 485297; also: nearly all actives have a fitted effect of over 60% in size
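Steps: seed 1500 Huh7 Rab9-luc cells per well, rest 2 h at 37 °C; add compound in DMSO; incubate 24 h; add luciferase reagent, 10 min ambient; read luminescence.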
ELG1 genotoxic = genotoxicity induction in ELG1-luciferase HEK293T cells | Potency, µM (top dose mostly 46 µM), actives largely listed as activators | actives 1.3% (n = 330,000) | HEK293T ELG1-luciferase reporter, luminescence, 16 h; also: nearly all actives have a fitted effect of over 60% in size
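16 hr compound incubation (37 °C, 5% CO2) of HEK293T cells carrying luciferase-tagged ELG1; luciferase then measured by ONE-Glo luminescence after 30 min at RT.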
NPC1 promoter act = NPC1 promoter activation | Huh7 NPC1 promoter luciferase reporter, 24 h | Potency, µM (series often up to 9.22 µM), hits mostly activators | actives 2.4% (n = 320,000); also: nearly all actives have a fitted effect of over 60% in size
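NPC1 promoter–luciferase Huh7 cells; 24 h compound; luminescence.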
Hits are given with their value; 0 = inactive; ? = inconclusive; - = no result shown; [ ] = remark or other dose. Calls follow the shape of the dose curve; as a rule, active = well fitted curve in the direction sought with a large enough effect; inconclusive = small, poorly fitted or top-dose-only effect, or another doubt; inactive = no such curve, though single readings can be large; an effect the other way counts as inactive or inconclusive.

SMILES	FLuc counter	SMN2 splice up	ELG1 DNA repair	Rab9 prom act	ELG1 genotoxic	NPC1 promoter act
Cc1coc2c(C)c3oc(=O)c(CC(=O)NCCc4ccc(Cl)cc4)c(C)c3cc12	0	0	-	-	-	-
COCCN(C(=O)c1ccc(C#N)cc1)c1c(N)n(Cc2ccccc2)c(=O)[nH]c1=O	0	-	?	0	0	0
Cc1cc(-c2ccc(C(C)C)c(S(=O)(=O)N3CCN(c4ccccn4)CC3)c2)on1	0	-	16.4µM	0	0	0
O=S(=O)(Nc1cccc(-c2ccc(N3CCCC3)nn2)c1)c1ccccc1C(F)(F)F	16.9µM	-	-	-	-	-
COc1ccc(Nc2cc(C)nc3ncnn23)cc1Cl	0	-	0	0	?	?
O=C(/C=C/c1cccc(Cl)c1)NCCc1ccccc1	?	0	?	0	?	0
COc1cnc(SCc2ccc(Cl)cc2Cl)nc1Cl	0	0	0	0	0	0
CNC(=S)Nc1ccc(C)cc1	0	0	0	0	0	0
Nn1cc(-c2ccccc2)nc1SCC(=O)Nc1cccc(S(N)(=O)=O)c1	0	-	0	0	0	0
C=CCn1c(Br)nc2c1c(=O)n(C)c(=O)n2C	0	0	0	0	0	0
Cc1cccc(C)c1NC(=O)CN1C(=O)C2CC=CCC2C1=O (centres undefined)	0	-	0	0	0	0
COC(=O)c1cn(NC(=O)Cc2cccc(OC)c2)c(=O)c2ccccc12	0	0	0	0	0	0
COc1cccc(-c2nnc(NC(=O)CCS(=O)(=O)c3ccc(C)cc3)o2)c1	0	-	0	0	0	0
CCOc1cccc(/C=N/NC(=O)c2cc(C3CC3)[nH]n2)c1O	12µM	-	2.6µM	0	?	0
Cc1cc(/C=C2/NC(=O)NC2=O)c(C)n1-c1ccccn1	21.3µM	?	?	0	0	0
CC(NC(=O)CCC(=O)N1CCCCCC1)c1ccccc1 (centres undefined)	0	-	0	0	0	0
O=C(COC(=O)c1ccc[nH]c1=O)NCCc1ccc(Cl)cc1Cl	10.7µM	-	?	0.501µM	?	0.398µM
N/C(=N\OC(=O)c1ccc(Cl)cc1[N+](=O)[O-])c1cccnc1	24µM	-	?	?	?	0
Clc1cccc(Nc2nc(-c3cccnc3)cs2)c1	13µM	0	?	0	?	0
CCCNC(=O)c1noc2c1CCc1ccccc1-2	19µM	16µM	?	?	?	?
CC(/C=C/c1ccc(O)cc1)=N/O	?	?	23µM	0	0	0
Cc1noc(NS(=O)(=O)c2ccc(N/C=C\C(=O)c3ccc4c(c3)OCO4)cc2)c1C	9.53µM	0	?	0	0	0
Cc1cc(OCC(=O)Nc2cccnc2)c2c(C)c(C)c(=O)oc2c1	0	-	?	0	0	0
COc1ccc(/C=C/C(=O)NC(=S)Nc2ccc(S(=O)(=O)Nc3ccc(OC)nn3)cc2)cc1	?	0[1.84 µM]	0	0	0	0
CCOc1ccc(N=C/C=C/c2ccccc2)c(O)c1	8.49µM	-	?	?	?	?
SMILES	FLuc counter	SMN2 splice up	ELG1 DNA repair	Rab9 prom act	ELG1 genotoxic	NPC1 promoter act
CC(=O)Nc1ccc(S(=O)(=O)N2CCN(S(=O)(=O)c3ccc(NC(C)=O)cc3)CC2)cc1	0	-	0	0	0	0
COC(=O)c1c(N)nc(C)n1-c1ccc(OC)cc1	0	-	0	0	0	0
COc1cccc(C(=O)COC(=O)CCCC(=O)NC2CCCCC2)c1	27µM	-	0	0	0	0
COC(=O)CCN(Cc1cc(OC)ccc1OC)S(=O)(=O)c1ccccc1Br	-	-	0	-	0	-
Cc1cc(C)nc(NS(=O)(=O)c2ccc(NC(=O)c3cccs3)cc2)n1	0	0	0	0	0	0
CC(=O)Nc1ccc(NC(=O)C(C)OC(=O)C2CCCC2)cc1 (centres undefined)	0	-	0	0	0	0
Cc1ccccc1C(=O)Nc1ccc(N2CCN(C(=O)c3ccco3)CC2)cc1	0	-	0	0	0	0
OCC1(Cc2ccc(F)cc2F)CCCN(CCCc2ccccc2)C1 (centres undefined)	0	-	0	0	0	0
CC(C)N1CN=C(Nc2nc3ccccc3o2)NC1	?	?	?	?	0	0
Cc1oc2ncnc(N3CCCCC3)c2c1C(=O)N1CCN(c2cccc(C(F)(F)F)c2)CC1	0	-	-	-	-	-
CCc1ccc(OCC(=O)Nc2cc(S(=O)(=O)CC)ccc2O)cc1	24µM	0	0	0	0	0
Nc1cc([N+](=O)[O-])cc2oc(-c3ccccc3)cc12	19µM	-	0	?	?	?
O=C(Nc1cccnc1)c1ccc(-c2cc(Cl)ccc2Cl)o1	17µM	0	?	0	0	0
c1ccc(-c2nnc(-c3ccccc3)nn2)cc1	0.38µM	-	?	1.3µM	?	3.2µM
Cc1ccc(NC(=O)/C=C/c2ccco2)cc1F	5.4µM	-	-	-	-	-
C/C(=N/NC(=O)c1ccoc1C)c1cccc(NC(=O)C(F)(F)F)c1	?	0	?	0	?	0
COc1ccccc1N1CCN(/N=C/c2cccc(Cl)c2)CC1	12µM	-	?	2.2µM	16µM	3.2µM
CCN1CCN(Cc2ccc(NC(=O)c3cc(NC(=O)c4ccno4)cc(OC)c3)cc2C(F)(F)F)CC1	0	-	0	0	0	0
Cc1ccc(C)c(NC(=S)NNC(=O)c2csc(C)c2C)c1	0	0	0	?	0	0
COC(=O)Cn1nnc(-c2cccc(OC)c2)n1	26.9µM	0	0	0	0	0
Cc1ccc(-n2ncc3c(N4CCCCCC4)ncnc32)cc1C	0.27µM	-	-	-	-	-
COc1ccc(/C=C/c2nnc(NC(=O)CSc3ccc(Cl)cc3)s2)cc1	0	10µM	?	?	?	?
C/C(=N\Nc1ccc(Cl)c(C(=O)O)c1)c1ccccn1	0	-	?	0	0	0
CC(=O)Nc1cc(-c2nc3ccccc3s2)ccc1C	6.75µM	0	-	-	-	-
CCOC(=O)N1CCC(NC(=O)C2CCCN(Cc3nc(-c4cccc(C)c4)oc3C)C2)CC1 (centres undefined)	0	-	?	0	0	0
CCOc1cc(C(=O)Nc2ccc(-c3nc4ccccc4s3)cc2Cl)cc(OCC)c1OCC	13.5µM	-	-	-	-	-
